Among the data in PubChem BioAssay AID2016 (NMMLSC, 2009) are GFP response vs DMSO values, retold here.

The structures appear in SMILES notation. Among all 330,000 compounds or so, about 1,700 (0.52%) were called active. The sample holds actives, similar compounds and a random draw of the others, so the mix is not that of the screen. Values without a mark were called inactive.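 The calls were made as follows: active = GFP response versus DMSO above a set limit, roughly screen mean plus 3 SD (cut at about 180% in these data); inconclusive = fewer than 70 cells counted for a yeast strain; inactive = the rest.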

The nature of this test: modulators of MEP2-GFP levels in yeast, primary screen, S. cerevisiae, multiplex flow cytometry, MLPCN library (AID 2016).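 Also: median GFP fluorescence of the barcode-gated MEP2-GFP cells per well.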 The note with it: S. cerevisiae MEP2-GFP strain, 3 h, at 10 µM, active compounds read high, 100% = DMSO control level. (In general: In flow cytometry, cells or beads pass a laser one at a time.)
Consider `COc1ccc(CCNC(=S)N2CCN(S(=O)(=O)c3ccc(F)cc3)CC2)cc1`, for which the GFP response vs DMSO was 103%.

In the case of `Cc1ccc(F)c(NC(=O)CCOc2ccccc2C)c1`, the GFP response vs DMSO was 96.5%.

With `Cc1cc(C=O)c(C)n1-c1ccc(NC2CCCCC2)c([N+](=O)[O-])c1`, the GFP response vs DMSO is 101%.

As to `CC1CCN(S(=O)(=O)c2nnc(NC(=O)COc3ccccc3F)s2)CC1`, the GFP response vs DMSO is 98.5%.

As for `Cc1ccc(-c2csc(NC(=O)Cn3[nH]c(=O)c4ccccc4c3=O)n2)cc1`, the GFP response vs DMSO was 102%.

Regarding `CCOC(=O)N1CCN(C(=O)COc2ccc(Br)cc2)CC1`, the GFP response vs DMSO is 104%.

With `COc1ccc(CSc2nnnn2-c2ccc(C(=O)O)cc2)cc1`, the GFP response vs DMSO is 114%.

Regarding `Cc1cc(NS(=O)(=O)c2ccc(NC(=O)c3cccc(OC(F)F)c3)cc2)nc(C)n1`, the GFP response vs DMSO is 92%.

On to `NC(=O)COC(=O)c1ccc2c(c1)C(=O)N(Cc1ccco1)C2=O`, for which the GFP response vs DMSO was 103%.

For the compound `Cc1nc2ccccc2c(=O)n1NC(=O)c1ccccc1`, the GFP response vs DMSO was 99.1%.

Regarding `Cc1ccc2cc3cc(C(=O)N4CCCCCC4)oc3nc2c1`, the GFP response vs DMSO was 97.2%.

In the case of `O=C(NCCc1ccccc1)C(=O)NCC1OCCN1S(=O)(=O)c1cccs1` (stereo unspecified), the GFP response vs DMSO is 108%.

Regarding `O=C(NCc1ccco1)/C(=C/c1ccco1)NC(=O)c1ccccc1`, the GFP response vs DMSO was 206% [may fluoresce violet] (active).

For the compound `CCCS(=O)(=O)Nc1ccc(-c2cn3c(n2)SCC3)cc1`, the GFP response vs DMSO was 255% [may fluoresce violet] (active).

With `C=CCc1cccc(/C=N/NC(=O)COc2ccc(-n3cnnn3)cc2)c1O`, the GFP response vs DMSO was 102%.

With `O=C1C2N=NN(CC(=O)N3N=C(c4cccc5ccccc45)CC3c3ccccc3)C2C(=O)N1c1ccccc1` (stereo unspecified), the GFP response vs DMSO is 299% [may fluoresce violet] (active).

In the case of `Cc1ccccc1NC(=O)C1CCCN(C(=O)NCc2ccccc2)C1` (stereo unspecified), the GFP response vs DMSO was 105%.

For the compound `Nc1nc(SCC(=O)Nc2ccc(Cl)c([N+](=O)[O-])c2)n[nH]1`, the GFP response vs DMSO is 106%.

For `COc1c(O)ccc2c1CN1CCc3cc4c(cc3C1C2)OCO4` (stereo unspecified), the GFP response vs DMSO is 205% (active).

Take `CCCCn1c(N)c(N(CC)C(=O)c2ccc(N(C)S(=O)(=O)c3ccc(C)cc3)cc2)c(=O)[nH]c1=O`: the GFP response vs DMSO was 98%.

Take `C=CC[C@@H](Cc1ccc(F)cc1)C(=O)OC[C@H]1CCCN1C(=O)[C@H](CC=C)CC(=O)N(CCO)Cc1ccccc1`: the GFP response vs DMSO was 103%.

For `COc1ccc(S(=O)(=O)NCC(c2ccco2)N2CCOCC2)cc1` (stereo unspecified), the GFP response vs DMSO was 97.3%.

For the compound `COc1ccccc1P(=O)(c1ccccc1)c1ccccc1NC(C)=O` (stereo unspecified), the GFP response vs DMSO was 83.1%.

For the compound `CCOCc1nnc(NC(=O)CCC2CCCCC2)s1`, the GFP response vs DMSO was 110%.

Consider `COc1ccccc1C(=O)COC(=O)COc1ccc(C#N)cc1`, for which the GFP response vs DMSO is 114%.

In the case of `O=C(c1ccco1)N(Cc1nc2ccccc2c(=O)[nH]1)C1CCCC1`, the GFP response vs DMSO was 271% [may fluoresce violet] (active).

With `COc1ccc(-c2nc3ccccc3c(=O)n2CCc2ccc(O)cc2)cc1`, the GFP response vs DMSO was 103%.

In the case of `Brc1ccc2c(c1)[C@H]1OCC[C@H]1[C@@H](c1cccs1)N2`, the GFP response vs DMSO was 102%.

As to `COc1ccc(C(=O)NC2CC2)cc1OC1CCN(Cc2ccc(SC)cc2)CC1`, the GFP response vs DMSO is 112%.

As for `Cc1ccc(C(=O)Nc2ccn(C)n2)cc1`, the GFP response vs DMSO is 109%.

Consider `Cc1noc(C)c1CCC(=O)N1CCCC(CO)(Cc2ccccc2)C1` (stereo unspecified), for which the GFP response vs DMSO is 96.4%.

Regarding `COc1ccccc1C(=O)NCC(=O)OCC(=O)Nc1nnc(-c2ccccc2)o1`, the GFP response vs DMSO is 99.7%.

As to `CCCCCCNCCn1cnc2c(N)ncnc21`, the GFP response vs DMSO was 97.1%.

In the case of `COc1ccc(CCNc2cc(N3CCN(C(=O)c4ccccc4OC)CC3)ccc2[N+](=O)[O-])cc1OC`, the GFP response vs DMSO is 180% [may fluoresce violet] (active).

For the compound `Cc1cc(=O)oc2cc(NC(=O)C3CC(=O)N(Cc4ccccc4)C3)ccc12` (stereo unspecified), the GFP response vs DMSO was 559% [may fluoresce violet] (active).

As for `Cc1ccc2nc3c(cc(C(=O)NCCc4ccccc4)c(=N)n3CC3CCCO3)c(=O)n2c1` (stereo unspecified), the GFP response vs DMSO is 238% [may fluoresce violet] (active).

`CCCN1C2CCCC1CC(NC(=O)c1cccc(OC)c1)C2` (stereo unspecified): the GFP response vs DMSO was 93.2%.

Consider `C[C@H]1CCC(=O)N([C@H](CSc2ccccc2)Cc2ccccc2)CC1`, for which the GFP response vs DMSO was 93.7%.

`NC(=O)C1CCN(C(=O)/C(=C/c2ccco2)NC(=O)c2ccccc2)CC1`: the GFP response vs DMSO is 215% [may fluoresce violet] (active).

With `C/C(=N\NC(=O)c1ccc2ccccc2c1)c1cccnc1`, the GFP response vs DMSO was 91.2%.

`CCN(CC)c1ccc([N+](=O)[O-])cc1C(=O)O`: the GFP response vs DMSO was 109%.

For the compound `COCCN1C(=O)N[C@@H](CCc2ccccc2)[C@H](C(C)=O)[C@H]1C`, the GFP response vs DMSO was 86.4%.

`CC(=O)O[C@]1(C(C)=O)CC[C@H]2[C@@H]3C=C(C)C4=CC(=O)CC[C@]4(C)[C@H]3CC[C@@]21C`: the GFP response vs DMSO is 180% [may fluoresce violet] (active).

In the case of `COc1cc(Cl)c(C)cc1NC(=O)CSc1nnc(CN2CCCC2)o1`, the GFP response vs DMSO was 105%.

As to `CC(C)(C)NC(=O)C(c1ccco1)N(Cc1ccc2c(c1)OCO2)C(=O)Cn1nnc2ccccc21` (stereo unspecified), the GFP response vs DMSO was 101%.

As to `COc1c(C)c2c(c(O)c1C/C=C(\C)CCC(=O)O)C(=O)OC2`, the GFP response vs DMSO was 297% [may fluoresce violet] (active).

In the case of `CCn1c(=O)c([N+](=O)[O-])c(NCc2ccc3c(c2)OCO3)c2ccccc21`, the GFP response vs DMSO is 94.2%.

For `CCN(CCCNC(=O)CSc1cc(=O)n(C)c2cc(Cl)ccc12)Cc1ccccc1`, the GFP response vs DMSO is 102%.

`O=C(NCc1ccccc1Cl)C1CCN(S(=O)(=O)N2CCOCC2)CC1`: the GFP response vs DMSO was 93.8%.

Regarding `FC(F)(F)Oc1ccc(-c2cn3cccnc3n2)cc1`, the GFP response vs DMSO was 471% [may fluoresce violet] (active).

With `CCC(=O)c1cc(F)ccc1OCC(=O)Nc1ccc2c(c1)OCCO2`, the GFP response vs DMSO is 104%.

In the case of `O=C(NCc1ccncc1)C1CCN(C(=O)c2cccc(Cl)c2)CC1`, the GFP response vs DMSO is 465% [may fluoresce violet] (active).

With `COc1ccc(Cn2c(C)c(C)c(C#N)c2NC(=O)Nc2ccc(F)cc2)cc1`, the GFP response vs DMSO was 99.5%.

With `O=C(O)c1cc(S(=O)(=O)NC2CCCc3ccccc32)ccc1O` (stereo unspecified), the GFP response vs DMSO is 232% [may fluoresce violet] (active).

`CCCCN1C(=O)c2ccc(C(=O)Nc3ccc(S(=O)(=O)N(C)C)cc3)cc2C1=O`: the GFP response vs DMSO is 87.8%.

`O=C(Nc1ccc(N2CCOCC2)c(Cl)c1)c1ccc(S(=O)(=O)N2CCOCC2)cc1`: the GFP response vs DMSO was 95.7%.

For `COc1cc(CCC(=O)Nc2ccncc2Cl)cc(OC)c1OC`, the GFP response vs DMSO was 101%.

Regarding `O=[N+]([O-])c1ccc(N2CCNCC2)cc1NCc1cccnc1`, the GFP response vs DMSO is 309% [may fluoresce violet] (active).

For `CCN(CCn1cccn1)C(=O)CC1C(=O)NCCN1Cc1cccc(OC)c1OC` (stereo unspecified), the GFP response vs DMSO was 100%.

As to `C/C(=N/NS(=O)(=O)c1ccccc1)c1ccc(NC(=O)C(F)(F)F)cc1`, the GFP response vs DMSO was 219% (active).

Take `CCn1c(/C=C/c2ccc([N+](=O)[O-])o2)nc2ccccc2c1=O`: the GFP response vs DMSO is 304% (active).

`COc1ccc(/C=N/Nc2ncnc3sc4c(c23)CCCC4)cc1O`: the GFP response vs DMSO is 106%.

For `COc1ccc2c(c1)C(=C(C#N)C#N)C(=O)N2CCc1ccccc1`, the GFP response vs DMSO was 103%.

As for `O=C(NCC1CCCO1)/C(=C\c1ccco1)NC(=O)c1ccccc1` (stereo unspecified), the GFP response vs DMSO is 102%.

Turning to `CC(C)(C)c1ccc(C(CC(=O)O)NS(=O)(=O)Cc2ccccc2)cc1` (stereo unspecified), the GFP response vs DMSO was 98.8%.

For the compound `Cn1c(=O)n(C)c(=O)n(CC(=O)N2CCCCC2)c1=O`, the GFP response vs DMSO was 95.9%.

On to `O=C(CCN1C(=O)[C@@H]2Cc3ccccc3CN2C1=O)NCCc1ccccc1`, for which the GFP response vs DMSO was 106%.

Consider `O=C(COC(=O)/C=C/c1cccc(Cl)c1)NCCc1ccccc1`, for which the GFP response vs DMSO was 114%.

On to `CC(=O)N1c2ccc(S(=O)(=O)NCCC(=O)N(C)C3CCCCC3)cc2CC1C` (stereo unspecified), for which the GFP response vs DMSO was 104%.

As to `CCC1(C)Cc2c(sc3nnn(CC(=O)Nc4ccc(Cl)cc4)c(=O)c23)CO1` (stereo unspecified), the GFP response vs DMSO was 104%.

In the case of `O=C(Nc1ccc(F)cc1)C1CCCN(S(=O)(=O)c2ccc(-n3cnnn3)cc2)C1` (stereo unspecified), the GFP response vs DMSO was 106%.

For the compound `O=C(Nc1ccccc1)c1ccc2nsnc2c1`, the GFP response vs DMSO is 100%.

In the case of `CC(NCC(=O)Nc1cc(Cl)cc(Cl)c1)c1ccccc1` (stereo unspecified), the GFP response vs DMSO was 91.3%.

For the compound `CCCCCCCCCCCCCCCC(=O)OC/C=C(C)/C=C/C=C(C)/C=C/C1=C(C)CCCC1(C)C`, the GFP response vs DMSO is 107%.

As for `Cc1cc(=O)oc2cc(NC(=O)C(C)Oc3ccccc3)ccc12` (stereo unspecified), the GFP response vs DMSO was 99.1%.

Consider `OCC[C@H]1C[C@@H](O)[C@H](O)[C@]2(OCCCc3ccccc32)O1`, for which the GFP response vs DMSO was 96.7%.

On to `COc1ccccc1OCCCC(=O)Nc1ccc2c(c1)OCCO2`, for which the GFP response vs DMSO is 92.3%.

In the case of `CCc1ccccc1NC(=O)CSc1nnc(CCNC(=O)OC(C)(C)C)o1`, the GFP response vs DMSO was 114%.

Consider `O=C(N/N=C/c1cccnc1)c1ccc(NC(=O)c2ccc(F)cc2)cc1`, for which the GFP response vs DMSO was 99.6%.

For the compound `CCOc1cc(N2CCOCC2)c(OCC)cc1NC(=O)c1ccc(C)s1`, the GFP response vs DMSO is 94.6%.

With `CCC(C)(C)NC(=O)C(c1ccc(O)cc1)N(C(=O)Cn1nnc2ccccc21)c1ccc(NC(C)=O)cc1` (stereo unspecified), the GFP response vs DMSO is 93.5%.

For the compound `COc1cccc(N(C(=O)CNC(=O)c2ccco2)C(C(=O)NC2CCCCC2)c2cccnc2)c1` (stereo unspecified), the GFP response vs DMSO was 104%.

As to `Cc1cccc2sc(N(CCCN(C)C)C(=O)CCS(=O)(=O)c3ccccc3)nc12`, the GFP response vs DMSO is 93.5%.

Turning to `O=C(N/N=C/c1cccc([N+](=O)[O-])c1)C1CC(=O)N(c2ccc(Br)cc2)C1` (stereo unspecified), the GFP response vs DMSO is 100%.

Turning to `Nc1c(-c2ccccc2)nnn1Cc1ccccc1`, the GFP response vs DMSO was 96.3%.

Regarding `O=C(c1cccc(Cl)c1)N1CCN(Cc2ccccc2)CC1`, the GFP response vs DMSO was 110%.

In the case of `O=C(CN1CCCC1)N1CCN(c2ccccc2)CC1`, the GFP response vs DMSO is 91.7%.

Consider `O=C(CSc1ncccn1)NCCc1ccccc1`, for which the GFP response vs DMSO is 96.5%.

Regarding `COc1ccc(CN2CCCC(C(=O)c3ccc(Cl)cc3)C2)cc1Cn1cncn1` (stereo unspecified), the GFP response vs DMSO is 99.8%.

As for `COc1ccccc1NS(=O)(=O)c1ccc(C)c(C(=O)NCC(c2ccco2)N(C)C)c1` (stereo unspecified), the GFP response vs DMSO was 104%.

`COCC(C)OC(=O)c1c(N)n(CCCN2CCOCC2)c2nc3ccccc3nc12` (stereo unspecified): the GFP response vs DMSO was 210% [may fluoresce violet] (active).
